Compounds with a hit are over-represented: about 7.9% of the library has one in this group of screens.
HT1080-NT tox: kills 2HG-producing HT-1080-NT fibrosarcoma cells. HT-1080-NT fibrosarcoma viability, CellTiter-Glo ATP luminescence, 48 h. Potency, µM (top dose mostly 46.1 µM), inactives show at the top dose activity, negative = less viability, hits mostly cytotoxic. 360,000 compounds, 1.6% hits. AID 686970;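 note: NT is the 2HG producing partner of a matched IDH1 knockdown line; 0% = DMSO-treated cells and -100% = media-only wells without cells; nearly all actives have a fitted effect of over 55% in size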
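Fibrosarcoma NT cells, 750 per well in 5% FBS RPMI, were exposed to compound for 48 hours. Viability: CellTiter-Glo luminescence.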
SW480 rereplic: inducers of DNA re-replication in SW480 colon cancer cells. Potency, µM (highest dose often 46.1 µM), inactives show at the highest dose re-replication activation, hits mostly activators. 340,000 compounds, 1.8% hits. SW480 DNA re-replication, Hoechst DNA content imaging, 48 h; note: % of control where 0% means no effect; nearly all actives have a fitted effect of over 55% in size
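Treated cells incubate 48 hr (37 C, 5% CO2), are stained 40 min with Hoechst, and nuclear fluorescence is enumerated; a rise in nuclei with high DNA signal marks re-replication.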
KB-V1 MDR tox: kills drug-selected multidrug resistant KB-V1 cells; KB-V1 MDR cells viability, CellTiter-Glo, 72 h; Potency, µM (highest dose often 46.1 µM), most hits filed as cytotoxic; 400,000 compounds, 3.4% hits; AID 1347076; note: % is set by controls: 0 for no effect and ±100 for the full control effect; nearly all actives have a fitted effect of over 60% in size
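Potencies derive from concentration-effect curves fitted to normalized luminescence (CellTiter-Glo) of KB-V1 cells treated for 72 h at 37 degrees C in phenol-red-free DMEM containing 10% FBS.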
KB-3-1 tox: kills parental KB-3-1 adenocarcinoma cells | Potency, µM (doses to about 46.1 µM), actives largely listed as cytotoxic | 400,000 compounds, 1.4% hits | KB-3-1 viability, CellTiter-Glo ATP luminescence, 72 h; note: % is set by controls: 0 for no effect and ±100 for the full control effect; nearly all actives have a fitted effect of over 60% in size
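Cells are dispensed, compounds pinned in, plates held at 37 °C for 72 h, then CellTiter-Glo is added and luminescence read after 10 minutes. Cell line: parental KB-3-1 in phenol-red-free DMEM, 10% FBS.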
HT1080 IDH1KD tx: toxicity to HT-1080 IDH1 knockdown cells (counter line); HT-1080 IDH1 knockdown viability, ATP luminescence, 48 h; Potency, µM (top dose mostly 46.1 µM), inactives show at the highest dose activity, negative = toxicity, hits mostly cytotoxic; 360,000 compounds, 2% hits; AID 686971;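 note: 0% = DMSO wells and -100% = cell-free medium wells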
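CellTiter-Glo luminescence after 48 h compound exposure at 37 degrees C of IDH1-knockdown HT-1080 cells in 5% FBS RPMI. %Activity scaled between DMSO wells and cell-free media wells, with curves fitted and assigned curve classes.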
MCF10A rerep: induces DNA re-replication in MCF 10a normal breast cells | MCF 10A DNA re-replication, Hoechst nuclear intensity, 48 h | Potency, µM (top dose mostly 46.1 µM), for the others: top-dose activity, positive = re-replication, most hits filed as activators | 350,000 compounds, 2.9% hits | AID 624296; note: % of control where 0% means no effect; nearly all actives have a fitted effect of over 50% in size
Active calls of the source: *; i = inactive; ? = inconclusive; . = no result given. Calls come from the whole dose curve; as a rule, active = well fitted curve in the direction sought with a large enough effect; inconclusive = small, poorly fitted or top-dose-only effect, or another doubt; inactive = no such curve, though single readings can be large; an effect the other way counts as inactive or inconclusive. Potency is the fitted concentration of half-maximal effect.

SMILES | HT1080-NT tox | SW480 rereplic | KB-V1 MDR tox | KB-3-1 tox | HT1080 IDH1KD tx | MCF10A rerep
COc1ccc(S(=O)(=O)N2CCSC2c2ccccc2)cc1 (centres undefined) | -7% | 8% | 23µM* | ? | -29% | ?
O=C(COc1ccc(C(=O)c2ccccc2)cc1)NCC1CCCCC1 | -9% | 0% | i | i | -15% | 18µM*
O=C(NCCc1ccccc1Cl)c1ccc2c(c1)nc1n2CCCCC1 | . | . | ? | i | . | .
Cc1ccc(S(=O)(=O)/N=C2\C=C(NS(=O)(=O)c3ccccc3)C(=O)c3ccccc32)c(C)c1 | -14% | -8% | i | i | -7% | ?
NS(=O)(=O)c1ccc(NC(=O)c2ccc(S(=O)(=O)N3CCc4ccccc43)cc2)cc1 | -15% | 1% | ? | i | -22% | 9%
CCOC(=O)C1=C(CSc2nc3ccccc3s2)NC(=O)NC1c1cc(C)ccc1C (centres undefined) | ? | 18µM* | i | i | -28% | ?
Cc1cccc(NS(=O)(=O)c2ccc(NC(=O)CN(c3cc([N+](=O)[O-])ccc3C)S(C)(=O)=O)cc2)c1 | ? | 18µM* | i | i | ? | ?
CC1(S(=O)(=O)O)CC(=O)c2ccccc2C1=O (centres undefined) | 18µM* | 15µM* | i | ? | 21µM* | ?
CC(C)c1ccccc1Oc1c(C(F)(F)F)oc2c(CN3CCN(C)CC3)c(O)ccc2c1=O | . | . | i | i | . | .
O=C(Nc1c(C(=O)N2CCN(c3ccccc3F)CC2)oc2ccccc12)c1ccc(Br)o1 | . | . | i | i | . | .
O=C(NCC1CCCC(CNC(=O)N2CCc3ccccc32)C1)N1CCc2ccccc21 (centres undefined) | ? | ? | 5.2µM* | i | 20µM* | 23%
CC1(Cc2ccccc2C#N)C(=O)Nc2ccc(OC(F)(F)F)cc21 (centres undefined) | 1% | . | i | i | -8% | .
COc1cc(-c2nnc(SCC(=O)Nc3ccc(F)c(Cl)c3)o2)cc(OC)c1OC | . | . | ? | i | . | .
CC(NC(=O)CSc1n[nH]c(-c2ccccc2Cl)n1)c1nc2ccccc2[nH]1 (centres undefined) | . | . | i | i | . | .
Fc1ccccc1CSc1nnc(-c2cccnc2)o1 | -1% | -6% | i | i | 1% | 10%
COc1ccccc1OCc1ccc(C(=O)N2N=C(C(F)F)CC2(O)C(F)F)o1 (centres undefined) | 5% | 10% | 16µM* | i | 7% | ?
COc1ccc(CN2C(=O)CN(S(C)(=O)=O)CC2(C)C(=O)Nc2c(C)cccc2C)cc1 (centres undefined) | 8% | . | i | i | 0% | .
CCOC(=O)c1cc(-c2ccccc2)sc1NC(=O)CSc1nnc(N)s1 | -19% | -12% | ? | i | -19% | 5%
COc1ccc(CNC(=O)Cc2ccc(NC(=O)N3CCSc4ncccc43)cc2)cc1 | . | . | i | i | . | .
COc1ccc(N2C(=O)CC(Sc3nnnn3-c3ccc(F)cc3)C2=O)cc1 (centres undefined) | 16µM* | 10µM* | i | i | 4.1µM* | ?
COc1cc(C(O)c2nc(-c3ccc(N(C)C)cc3)cs2)ccc1F (centres undefined) | -1% | . | ? | i | ? | .
COc1ccc(Cc2nnc(NC(=O)c3ccccc3)s2)cc1OC | 6% | -5% | i | i | -10% | -1%
COc1ccc(N2CCN(S(=O)(=O)c3ccc4oc(=O)c5ncn(C)c5c4c3)CC2)cc1 | . | . | ? | i | . | .
Cc1ccc(CN2CCC(CNC(=O)Nc3cccc(C)c3C)C2)cc1 (centres undefined) | . | . | i | i | . | .
CCCCCCN[C@H]1CCC2C3CC=C4C[C@@H](O)CC[C@]4(C)C3CC[C@@]21C (some centres undefined) | -11% | 8.2µM* | ? | ? | ? | ?
SMILES | HT1080-NT tox | SW480 rereplic | KB-V1 MDR tox | KB-3-1 tox | HT1080 IDH1KD tx | MCF10A rerep
Nc1[nH]c(C(=O)c2ccccc2)c(-c2ccccc2C(F)(F)F)c1C(=O)NCCc1c[nH]c2ccccc12 | ? | . | i | ? | ? | .
Cc1nc2ccccc2c(=O)n1/N=C/c1c(O)ccc2oc3c(c12)CCCC3 | 0% | 17% | 18µM* | ? | -14% | 1%
Cc1cccn2c(=O)c3cc(C(=O)NC(C)C)c(=N)n(Cc4ccncc4)c3nc12 | 2% | 21µM* | i | i | 1% | 16µM*
O=C(NCC1CCCO1)c1nn2c(c1Cl)NC(c1ccc(F)cc1)CC2C(F)(F)F (centres undefined) | -8% | -7% | ? | i | -5% | 11%
O=C(NCc1cccc(C(F)(F)F)c1)c1cccc2c1C(=O)c1ccc(N3CCC(Cc4ccccc4)CC3)cc1S2(=O)=O | ? | 13% | i | i | 11% | 5.8µM*
O=C(c1ccccc1[N+](=O)[O-])N(CCc1ccccc1)Cc1ccccc1 | -7% | 9% | i | i | -5% | 13%
CCN(CC)C(=O)c1ccc(Nc2nnc(C)c3ccccc23)cc1 | -16% | -6% | 12µM* | i | -28% | -3%
O=C(NCc1ccc2c(c1)OCO2)c1nc(S(=O)(=O)Cc2ccccc2)ncc1Cl | 16µM* | ? | ? | 21µM* | 16µM* | ?
CCCN(CCC)c1ccc(/C=C/c2sc3ccccc3[n+]2CCCCI)cc1 | . | . | i | i | . | .
CC(=O)Nc1ccc(NC2=C(Cl)C(=O)c3ccccc3C2=O)cc1 | 4.6µM* | 5.2µM* | ? | 16µM* | 2.9µM* | ?
CC1=C(C)CS(=O)N(S(=O)(=O)c2ccccc2)C1 (centres undefined) | ? | ? | ? | i | ? | ?
Cc1ccc2nc3c(cc(C(=O)NC4CCCC4)c(=N)n3C3CCCCC3)c(=O)n2c1 | 12% | ? | ? | ? | 4% | ?
N#CC1=C(SCC(=O)c2ccc(Cl)cc2)NC2=C(C(=O)CCC2)C1c1ccco1 (centres undefined) | 18µM* | ? | i | ? | 18µM* | 11µM*
Cc1ccc(Cn2c(C(=O)NCCCN3CCOCC3)cc3sccc32)cc1 | 16µM* | -7% | 4.6µM* | i | ? | -1%
Cc1ccc(-c2csc(NC(=O)C[n+]3cc(-c4ccc(C)cc4)n4c3CCC4)n2)cc1 | ? | -5% | i | ? | 16µM* | ?
CC(C)n1c(=N)c(C(=O)NCc2ccccc2)cc2c(=O)n3ccccc3nc21 | . | . | i | i | . | .
CCCCc1c(-c2ccccc2OC)ncn1CCc1ccccc1OC | 18µM* | . | 8.2µM* | ? | 13µM* | .
COc1cccc(OC)c1C(=O)Oc1ccc2c(c1)O/C(=C\c1ccncc1)C2=O | 18µM* | ? | ? | ? | ? | ?
CCC(=O)NC(c1ccco1)c1cc(Cl)c2cccnc2c1O (centres undefined) | ? | 2.6µM* | ? | ? | 3.7µM* | ?
Cc1noc(C)c1CSc1ccc2ccccc2n1 | 8% | -12% | 21µM* | i | -22% | ?
